# Assay results reported in the supplement of paper PMC3334620.
# Over roughly 33,000 sequences, “E-score (-0.5 to 0.5)” has its median near -0.011; the highest 2% begin near 0.28. This is one part of a sample in which the highest values are shown more often than they occur.
# Biological target: T1, Gcr1 (UniProt P07261)
# T1 sequence: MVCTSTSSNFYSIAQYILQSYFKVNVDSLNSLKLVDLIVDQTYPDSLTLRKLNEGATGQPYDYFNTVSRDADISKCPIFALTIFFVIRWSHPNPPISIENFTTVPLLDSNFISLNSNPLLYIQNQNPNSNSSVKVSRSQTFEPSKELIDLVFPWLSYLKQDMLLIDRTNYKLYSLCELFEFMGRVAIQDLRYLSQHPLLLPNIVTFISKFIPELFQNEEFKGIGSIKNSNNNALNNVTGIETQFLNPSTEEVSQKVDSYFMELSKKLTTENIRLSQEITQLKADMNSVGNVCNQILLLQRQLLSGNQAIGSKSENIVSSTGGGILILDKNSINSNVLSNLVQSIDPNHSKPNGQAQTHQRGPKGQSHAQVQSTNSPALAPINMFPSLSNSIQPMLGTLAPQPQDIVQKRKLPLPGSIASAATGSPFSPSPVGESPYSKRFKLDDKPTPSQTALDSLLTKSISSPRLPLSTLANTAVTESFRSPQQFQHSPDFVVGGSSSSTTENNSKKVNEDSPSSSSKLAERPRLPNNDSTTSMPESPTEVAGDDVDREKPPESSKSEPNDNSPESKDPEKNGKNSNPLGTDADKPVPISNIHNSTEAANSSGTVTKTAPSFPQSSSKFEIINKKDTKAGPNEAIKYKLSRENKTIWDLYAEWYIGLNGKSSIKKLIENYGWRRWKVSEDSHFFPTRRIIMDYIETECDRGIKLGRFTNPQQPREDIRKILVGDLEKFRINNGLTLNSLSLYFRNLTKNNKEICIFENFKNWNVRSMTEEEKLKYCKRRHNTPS
# Experiment: PBM E-score (8-mer binding enrichment) (E-score (-0.5 to 0.5)); higher = stronger / more preferred TF binding
# Conditions: protein concentration: 100 nM; construct: GST-full length
# Procedure, shortened: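 Using PURExpress in vitro transcription/translation, GST-tagged yeast transcription factors were made in full-length or DNA-binding-domain form. These were applied at about 100-200 nM to double-stranded universal all-10-mer Agilent arrays, and bound protein was detected with fluorescent anti-GST. Scans were normalised with masliner before the Universal PBM Analysis Suite assigned E-scores to ungapped eight-base words pooled with their reverse complements.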
row,Sequence,PBM E-score
1,CGCGTCTA,0.137
2,AACACCGT,-0.132
3,AAGAATAA,0.0669
4,TCGCCTAA,0.0844
5,CTTTGGAC,-0.147
6,ATTGGAAA,0.0513
7,ATGTGGTC,-0.0553
8,AACGAAGC,0.00062
9,AGCCAGAA,0.13
10,AGACACTA,-0.0252
11,GTTTTGTA,0.0369
12,AAGTGGAT,0.136
13,CCACAATC,0.156
14,CAGTGATA,0.0897
15,ACGCGCCC,0.352
16,AGGCACCC,0.284
17,TAGACCTA,-0.0537
18,ACACACTC,0.0505
19,AGGGAAGC,0.281
20,CTCCAGCC,-0.183
21,CATCAACA,0.015
22,AGCAGCCA,0.35

row,Sequence,PBM E-score
1,TAGCACCA,0.323
2,CCAAGCCG,-0.0556
3,CGTAAGAG,-0.199
4,CAGGCGCA,-0.0694
5,ATAAGAAG,0.381
6,TAGCTGCA,-0.0344
7,GAAGCTGC,0.406
8,GGATGCCC,0.464
9,ACATCCCC,0.0757
10,ATACAGGA,0.308
11,CCGGCAGA,0.0729
12,AAAGAAGC,0.262
13,GGATCCCA,0.391
14,GACTTCCA,0.319
15,ATAAAGGG,0.123
16,AAAGAGAC,0.0252
17,ACTGCTAA,-0.0287
18,AGATCCAA,0.186
19,CGATGGGC,-0.0735
20,GGCACCTA,0.281
21,CGAGCCCA,-0.119
22,CAATCTCC,0.0196

row,Sequence,PBM E-score
1,TGAACCCA,0.0317
2,AACGGGGA,-0.00775
3,CGGAATCA,0.0684
4,AAAGGACG,0.025
5,CCCGAACA,-0.00034
6,CTGGGCAC,0.239
7,ATATACTA,0.174
8,CTGGCTGC,0.35
9,AGCATCAA,0.0409
10,GACGCCGC,0.37
11,GCCGAGTA,0.115
12,ATGATTTC,-0.142
13,GCTTCTCA,0.299
14,CTCCGGGA,0.00075
15,AGATGCTG,0.282
16,AGCTGCTA,0.226
17,ACGGCACG,-0.0602
18,AAAACGCT,-0.0686
19,GAGCACCC,0.329
20,CGGTCGAG,0.0179
21,CACACAAG,0.128
22,CGATTCCA,0.178

row,Sequence,PBM E-score
1,AAGGCCTT,-0.343
2,AGGTGCCA,0.191
3,CTGGAAAC,0.196
4,AGGCGAGC,-0.0288
5,CGACGCCC,0.287
6,AATTAGGT,0.0846
7,AGCACACC,-0.188
8,GACGGACA,-0.264
9,AGCTGCAT,-0.077
10,ACAGGCAG,0.252
11,AGTCCCGA,-0.15
12,CTGTCTTA,0.0396
13,AGGTTCGG,-0.0598
14,ATCCCCCG,0.175
15,TGGCGCCA,0.37
16,ATAGTGTG,0.106
17,GGTTCCTA,0.342
18,AGTGGCAA,0.088
19,GAGGCGCA,0.0503
20,CATTGAAG,-0.12
